# Test results taken from the supplement of paper PMC8728848.
# Many of the other results were omitted from the sample, so the strongest signals are more common in it than they were.
# B1: Blon2468mut (Bifidobacterium longum) (protein)
# chain: MTFIKQMMPRYVASMTAGIVAAAMAATCAFAPVANADAVSPTQETIQSTGRHFMVYYRAWRDVTMKGVNTDLPDDNWISMYDIPYGVDVVNIFSYVPSGQEEQAQPFYDKLKSDYAPYLHSRGIKLVRGIDYTGVAVNGFRTFMKEQNKTESEATEADYDAYAKQVIDKYMISVGLDGLDIDMQAHPNDADVKISDNVIRALSKHIGPKSAKPDTTMFLYDTNGSYLNPFKNVAECFDYVAYQQYGSSSDRTARAAADYQPYIGNEFVPGLTFPEEGDMNNRWYDATEPYEESHFYQVASYVREHNLGGMFVYALDRDGRNYDEDLRRIVPSNLLWTKTAIAESEGMALDTAKTAANHYLDRMSLRQVIDDNAASADKARDMVGKAANLYETNKAVLGGDYGEGFSNTYDPTLEAGLLGIDISVLQQQIDKSSEIIGADTAESDAKTALRMARDAAIDGLTGKIYTADQVSAWSQALKAALDATVPVPTPDSTDQNGNRDKVTNHKVQGQPKQLSATGISTDIIVAVGVTLAIAGVALSLSRKLS
# Assays:
# Test in all cases: glycan array binding signal (z-score within array); higher = stronger binding
# Details in all cases: glycan notation: IUPAC condensed, linker removed
# [1] = target: Fuc(a1-2)Gal(b1-3)GlcNAc6S
# Procedure, shortened: (§1)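 Columns mapping to the same glycan were averaged after glycan names were converted to IUPAC-condensed notation. The data come from 3228 arrays in the Consortium for Functional Glycomics database, limited to those with an available protein sequence. Binding is reported as a within-array Z-score averaged across arrays of one protein sequence and across linkers.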
# [2] = target: Fuc(a1-2)Gal(b1-3)[Fuc(a1-4)]GlcNAc(b1-2)Man(a1-3)[Fuc(a1-2)Gal(b1-3)[Fuc(a1-4)]GlcNAc(b1-2)Man(a1-6)]Man(b1-4)GlcNAc(b1-4)[Fuc(a1-6)]GlcNAc(b1-4)[Fuc(a1-6)]GlcNAc
# Procedure, shortened: as §1
# [3] = target: Fuc(a1-2)Gal(b1-4)GlcNAc(b1-2)Man(a1-3)[Fuc(a1-2)Gal(b1-4)GlcNAc(b1-2)Man(a1-6)]Man(b1-4)GlcNAc(b1-4)GlcNAc
# Procedure, shortened: as §1
# [4] = target: Fuc(a1-2)Gal(b1-4)GlcNAc(b1-2)[Fuc(a1-2)Gal(b1-4)GlcNAc(b1-4)]Man(a1-3)[Fuc(a1-2)Gal(b1-4)GlcNAc(b1-2)Man(a1-6)]Man(b1-4)GlcNAc(b1-4)GlcNAc
# Procedure, shortened: as §1
# [5] = target: Fuc(a1-2)Gal(b1-4)GlcNAc(b1-3)Gal(b1-4)GlcNAc(b1-2)Man(a1-3)[Fuc(a1-2)Gal(b1-4)GlcNAc(b1-3)Gal(b1-4)GlcNAc(b1-2)Man(a1-6)]Man(b1-4)GlcNAc(b1-4)GlcNAc
# Procedure, shortened: as §1
# [6] = target: Fuc(a1-2)Gal(b1-4)[Fuc(a1-3)]GlcNAc
# Procedure, shortened: as §1
# [7] = target: Fuc(a1-2)Gal(b1-4)[Fuc(a1-3)]GlcNAc(b1-2)[Fuc(a1-2)Gal(b1-4)[Fuc(a1-3)]GlcNAc(b1-4)]Man(a1-3)[Fuc(a1-2)Gal(b1-4)[Fuc(a1-3)]GlcNAc(b1-2)Man(a1-6)]Man(b1-4)GlcNAc(b1-4)GlcNAc
# Procedure, shortened: as §1
# [8] = target: Fuc(a1-2)Gal6S(b1-3)GlcNAc6S
# Procedure, shortened: as §1
# [9] = target: Fuc(a1-2)[Gal(a1-3)]Gal(b1-3)GlcNAc(b1-2)Man(a1-3)[Fuc(a1-2)[Gal(a1-3)]Gal(b1-3)GlcNAc(b1-2)Man(a1-6)]Man(b1-4)GlcNAc(b1-4)[Fuc(a1-6)]GlcNAc
# Procedure, shortened: as §1
# [10] = target: Fuc(a1-2)[Gal(a1-3)]Gal(b1-4)[Fuc(a1-3)]GlcNAc
# Procedure, shortened: as §1
# [11] = target: Fuc(a1-2)[GalNAc(a1-3)]Gal(b1-3)GlcNAc(b1-2)Man(a1-3)[Fuc(a1-2)[GalNAc(a1-3)]Gal(b1-3)GlcNAc(b1-2)Man(a1-6)]Man(b1-4)GlcNAc(b1-4)[Fuc(a1-6)]GlcNAc
# Procedure, shortened: as §1
# [12] = target: Fuc(a1-2)[GalNAc(a1-4)]Gal(b1-4)GlcNAc
# Procedure, shortened: as §1
# [13] = target: Fuc(a1-2)[GalNAc(b1-3)]Gal
# Procedure, shortened: as §1
# [14] = target: Fuc(a1-3)[Gal(b1-4)]GlcNAc(b1-2)Man
# Procedure, shortened: as §1
# [15] = target: Gal(a1-3)Gal(b1-3)GlcNAc(b1-2)Man
# Procedure, shortened: as §1
# [16] = target: Gal(a1-3)Gal(b1-4)[Fuc(a1-3)]GlcNAc
# Procedure, shortened: as §1
# [17] = target: Gal(a1-3)[Gal(a1-4)]Gal(b1-4)GlcNAc
# Procedure, shortened: as §1
# [18] = target: Gal(b1-3)GlcNAc
# Procedure, shortened: as §1
# [19] = target: Gal(b1-3)GlcNAc(b1-2)Man
# Procedure, shortened: as §1
# [20] = target: Gal(b1-3)GlcNAc(b1-2)Man(a1-3)[GlcNAc(b1-4)][Gal(b1-3)GlcNAc(b1-2)Man(a1-6)]Man(b1-4)GlcNAc(b1-4)GlcNAc
# Procedure, shortened: as §1
# [21] = target: Gal(b1-3)GlcNAc(b1-3)Gal(b1-4)GlcNAc(b1-2)Man(a1-3)[Gal(b1-3)GlcNAc(b1-3)Gal(b1-4)GlcNAc(b1-2)Man(a1-6)]Man(b1-4)GlcNAc(b1-4)GlcNAc
# Procedure, shortened: as §1
# [22] = target: Gal(b1-3)GlcNAc(b1-3)Gal(b1-4)GlcNAc(b1-2)[Gal(b1-3)GlcNAc(b1-3)Gal(b1-4)GlcNAc(b1-6)]Man(a1-6)[Gal(b1-3)GlcNAc(b1-3)Gal(b1-4)GlcNAc(b1-2)Man(a1-3)]Man(b1-4)GlcNAc(b1-4)[Fuc(a1-6)]GlcNAc
# Procedure, shortened: as §1
# [23] = target: Gal(b1-3)GlcNAc(b1-3)Gal(b1-4)GlcNAc(b1-3)Gal(b1-4)GlcNAc(b1-2)[Gal(b1-3)GlcNAc(b1-3)Gal(b1-4)GlcNAc(b1-3)Gal(b1-4)GlcNAc(b1-6)]Man(a1-6)[Gal(b1-3)GlcNAc(b1-3)Gal(b1-4)GlcNAc(b1-3)Gal(b1-4)GlcNAc(b1-2)Man(a1-3)]Man(b1-4)GlcNAc(b1-4)[Fuc(a1-6)]GlcNAc
# Procedure, shortened: as §1
# [24] = target: Gal(b1-3)[Fuc(a1-4)]GlcNAc(b1-6)GalNAc
# Procedure, shortened: as §1
# [25] = target: Gal(b1-4)GlcNAc(b1-2)Man(a1-6)[GlcNAc(b1-2)Man(a1-3)]Man(b1-4)GlcNAc(b1-4)GlcNAc
# Procedure, shortened: as §1
# [26] = target: Gal(b1-4)GlcNAc(b1-3)Gal(b1-4)GlcNAc(b1-3)Gal(b1-4)GlcNAc(b1-3)Gal(b1-4)GlcNAc(b1-3)Gal(b1-4)GlcNAc(b1-2)Man(a1-3)[Gal(b1-4)GlcNAc(b1-3)Gal(b1-4)GlcNAc(b1-3)Gal(b1-4)GlcNAc(b1-3)Gal(b1-4)GlcNAc(b1-3)Gal(b1-4)GlcNAc(b1-2)Man(a1-6)]Man(b1-4)GlcNAc(b1-4)[Fuc(a1-6)]GlcNAc
# Procedure, shortened: as §1
# [27] = target: Gal3S(b1-4)[Fuc(a1-3)]Glc6S
# Procedure, shortened: as §1
# [28] = target: Gal6P(b1-4)GlcNAc
# Procedure, shortened: as §1
binder,measurement,setting,value
B1,glycan array binding signal (z-score),[1],-0.052
same,glycan array binding signal (z-score),[2],-0.074
same,glycan array binding signal (z-score),[3],-0.068
same,glycan array binding signal (z-score),[4],-0.045
same,glycan array binding signal (z-score),[5],0.003
same,glycan array binding signal (z-score),[6],-0.065
same,glycan array binding signal (z-score),[7],-0.036
same,glycan array binding signal (z-score),[8],0.078
same,glycan array binding signal (z-score),[9],-0.055
same,glycan array binding signal (z-score),[10],-0.049
same,glycan array binding signal (z-score),[11],-0.036
same,glycan array binding signal (z-score),[12],-0.021
same,glycan array binding signal (z-score),[13],-0.061
same,glycan array binding signal (z-score),[14],-0.022
same,glycan array binding signal (z-score),[15],-0.087
same,glycan array binding signal (z-score),[16],-0.083
same,glycan array binding signal (z-score),[17],0.009
same,glycan array binding signal (z-score),[18],-0.068
same,glycan array binding signal (z-score),[19],-0.078
same,glycan array binding signal (z-score),[20],-0.042
same,glycan array binding signal (z-score),[21],-0.09
same,glycan array binding signal (z-score),[22],0.03
same,glycan array binding signal (z-score),[23],0.124
same,glycan array binding signal (z-score),[24],-0.056
same,glycan array binding signal (z-score),[25],-0.055
same,glycan array binding signal (z-score),[26],-0.046
same,glycan array binding signal (z-score),[27],0.006
same,glycan array binding signal (z-score),[28],-0.066
